Screening data (PubChem)
Compounds with a hit are over-represented: about 19% of the library has one in this group of screens.
IL-1B inflam inh – inflammasome signaling inhibition, IL-1 beta readout | AID 743279 | 4.7% of 360,000 active | activity change, % at 57.5 µM | THP-1 LPS/ATP IL-1B secretion, AlphaLISA, 16 h; stronger effect = lower value; in the data active = activity change below about -50%; inconclusive = mostly about -30% to -49%; also: % is scaled to controls: 0 for no effect and ±100 for the full control effect
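THP-1 cells pretreated 1 hr with compounds (up to 57.5 uM final), then stimulated with LPS (250 ng/mL final) plus ATP (1.25 mM final); secreted IL-1B measured by AlphaLISA after 16 hr, decreased signal indicating inhibition.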
TDP1 cell CPT – growth inhibition of DT40 Tdp1-/-;hTDP1 cells with camptothecin (screen for TDP1 inhibitors). chicken DT40 Tdp1-/-;hTDP1 cells + 20 nM CPT, ATP luminescence, 48 h. Potency, µM (top dose mostly 46.2 µM), for inactives: at the top dose activity change, negative = growth inhibition, hits mostly inhibitors. 12% of 420,000 active. AID 686979; also: potency is read from the fitted curve at half-maximal effect; % is scaled to controls: 0 for no effect and ±100 for the full control effect; nearly all actives have a fitted effect of over 55% in size
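Chicken DT40 Tdp1-/- cells complemented with human TDP1, 400 cells/well, exposed to compounds plus 20 nM camptothecin for at least 48 h at 37 C; viability read as ATP content by CellTiter-Glo luminescence.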
HepG2 tox – counter-screen for TGF-b inhibitors: cytotoxicity in HepG2 cells | HepG2 CAGA-GFP viability, ATP luminescence, 18 h | Potency, µM (highest dose often 46.1 µM), without a hit: top-dose activity change, negative = cytotoxicity, hits mostly cytotoxic | 0.76% of 410,000 active; also: potency is read from the fitted curve at half-maximal effect
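HepG2 CAGA-GFP cells (1000/well, DMEM with 1% FBS) received compound, then TGF-beta at 500 pg/mL final, and were incubated 18 hours at 37 degrees C. Viability was read by CellTiter-Glo luminescence. Media-only wells were set as complete cell-killing and DMSO as no toxicity.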
TDP1 cell noCPT – qHTS for Inhibitors of human tyrosyl-DNA phosphodiesterase 1 (TDP1): qHTS in cells in absence of CPT | DT40 Tdp1-/- hTDP1 cells, no CPT, ATP luminescence, 48 h | Potency, µM (top dose mostly 46.2 µM), for inactives: at the top dose activity change, negative = growth inhibition, most hits filed as inhibitors | 15% of 420,000 active | AID 686978, 2013; also: potency is read from the fitted curve at half-maximal effect; % is scaled to controls: 0 for no effect and ±100 for the full control effect; nearly all actives have a fitted effect of over 55% in size
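Camptothecin absent (DMSO only). Human TDP1-complemented DT40 knockout cells, 400 cells/well, 37 °C for minimum 48 hr; ATP measured via CellTiter-Glo, 30 min dark incubation, luminescence.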
TDP1 inh – TDP1 (human) enzyme inhibition; Q9NUW8; recombinant TDP1, AlphaScreen DNA substrate cleavage; Potency, µM (doses to about 130 µM), inactives show at the highest dose activity change, negative = inhibition, hits mostly inhibitors; 0.28% of 350,000 active; AID 485290; also: potency is read from the fitted curve at half-maximal effect; % is scaled to controls: 0 for no effect and ±100 for the full control effect; nearly all actives have a fitted effect of over 40% in size
Target sequence (Q9NUW8 whole entry, looked up): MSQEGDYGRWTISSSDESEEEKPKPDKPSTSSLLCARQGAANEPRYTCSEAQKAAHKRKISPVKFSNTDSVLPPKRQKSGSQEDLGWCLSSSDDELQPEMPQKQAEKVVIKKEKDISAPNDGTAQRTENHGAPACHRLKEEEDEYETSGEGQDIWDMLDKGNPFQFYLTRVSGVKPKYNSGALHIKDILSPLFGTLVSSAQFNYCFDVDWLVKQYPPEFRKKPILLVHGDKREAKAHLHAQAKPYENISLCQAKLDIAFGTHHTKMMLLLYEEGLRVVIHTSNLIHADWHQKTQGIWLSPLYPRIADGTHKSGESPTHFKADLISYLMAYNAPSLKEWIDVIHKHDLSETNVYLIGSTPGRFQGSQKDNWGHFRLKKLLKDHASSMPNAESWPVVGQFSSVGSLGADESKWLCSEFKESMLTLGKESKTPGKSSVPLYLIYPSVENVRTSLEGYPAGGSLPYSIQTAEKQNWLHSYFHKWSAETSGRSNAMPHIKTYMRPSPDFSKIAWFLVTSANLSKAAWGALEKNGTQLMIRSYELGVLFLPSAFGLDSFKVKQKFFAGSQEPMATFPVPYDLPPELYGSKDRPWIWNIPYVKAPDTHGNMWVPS
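Tdp1 1 nM final; 15 min RT w/ cpd; substrate 15 nM, 5 min; beads 10 ug/ml, 10 min; AlphaScreen read. Neg ctrl: no enzyme.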
TGFb inhibitor – inhibitors of TGF-b signaling; HepG2 CAGA-GFP TGF-b/SMAD3 reporter, GFP fluorescence, 18 h; TGF-beta stimulated, 500 pg/mL final; Potency, µM (series often up to 46.1 µM), without a hit: top-dose activity, negative = inhibition, usual class: inhibitors; 1.2% of 410,000 active; AID 588855; also: potency is read from the fitted curve at half-maximal effect; % is scaled to controls: 0 for no effect and ±100 for the full control effect; nearly all actives have a fitted effect of over 65% in size
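Per well, imaged GFP fluorescence of HEPG2 CAGA-GFP cells gives the signal; cells get compound, then TGF-beta (500 pg/mL final), 18 h at 37 degrees C; %Activity versus -TGF-beta and +DMSO controls.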
Numbers without * were called inactive; ? = inconclusive; · = no result shown; [ ] = remark or other dose. Unless noted, calls follow the shape of the dose curve; as a rule, active = well fitted curve in the direction sought with a large enough effect; inconclusive = small, poorly fitted or top-dose-only effect, or another doubt; inactive = no such curve, though single readings can be large; an effect the other way counts as inactive or inconclusive.

SMILES	IL-1B inflam inh	TDP1 cell CPT	HepG2 tox	TDP1 cell noCPT	TDP1 inh	TGFb inhibitor
CC(C)(C)c1ccc(OCC(=O)NNC(=S)NC(=O)c2ccccc2[N+](=O)[O-])c(Br)c1	-10	23µM*	-6%	16µM*	11%	0%
COc1ccc(CCn2c(C)cc(C(=O)COC(=O)c3cnccn3)c2C)cc1	-10	-5%	5%	12%	9%	-2%
Cc1ccc(S(=O)(=O)N(C)C[C@H]2Oc3ncc(-c4ccccc4)cc3C(=O)N([C@@H](C)CO)C[C@@H]2C)cc1	-28	?	-28%	13µM*	·	-1%
N#Cc1cc2c(nc1SCC(=O)Nc1sc3c(c1C#N)CCC3)CCCCC2	-8	?	-19%	-21%	6%	17%
CCON1C(=O)C2(CCCCC2)C(=O)C12C=CCCC2 (stereo not drawn)	13	14%	3%	-5%	·	-32%
Cc1cc(NS(=O)(=O)c2ccc(NC(=O)COc3ccccc3[N+](=O)[O-])cc2)no1	11	1%	0%	10%	3%	15%
C=CCOC(=O)C1=C[C@H](c2cn(C(C)=O)c3ccccc23)C[C@H](OCc2ccc(CO)cc2)O1	18	?	-19%	21µM*	1%	7%
Cc1ccc(Cl)cc1N1CCN(C(=O)c2ccc(CS(=O)Cc3ccc(Cl)cc3)o2)CC1 (stereo not drawn)	?	13µM*	-18%	?	6%	?
Cc1ccc(-n2ncc3c(=O)n(CC(=O)N4CCCc5ccccc54)cnc32)cc1C	-24	?	-6%	16µM*	4%	?
CCCN(CC(=O)Nc1ccc(F)c(F)c1F)CC(=O)Nc1c(Cl)cccc1Cl	-1	10µM*	-6%	4.1µM*	3%	9%
O=C(Nc1ccc2ccccc2c1)c1ccccc1Cl	-26	?	-27%	?	·	-23%
O=C1CN(C(=O)/C=C/c2cccc(Cl)c2)c2ccccc2N1	0	1%	-5%	-28%	2%	-1%
COc1ccc(N(C(=O)c2ccco2)C(C(=O)NC2CCCC2)c2ccc(OC)c(OC)c2)cc1 (stereo not drawn)	5	4%	2%	1%	12%	0%
COc1ccc(N2CCN(S(=O)(=O)c3ccc4c(c3)CCCN4C(C)=O)CC2)cc1	·	16µM*	0%	?	-1%	2%
COc1ccc(C2=NN(C(=O)CSc3ncccn3)C(c3cccc(OC)c3OC)C2)cc1 (stereo not drawn)	-12	?	-16%	?	5%	6%
CC(C)C1=CC2=CCC3[C@@](C)(CCC[C@@]3(C)C(=O)O)C2CC1 (stereo partly drawn)	·	6%	·	-7%	7%[56.1 µM]	·
CC(=O)Oc1ccc(/C=C2/SC(=S)N(Cc3ccccc3)C2=O)cc1	-11	-7%	-3%	-16%	·	13%
COc1cc2ccccc2cc1C(=O)N/N=C/c1ccc2c(c1)OCO2	51	4.6µM*	1%	2.6µM*	5%	?
COc1ccccc1C1CN(Cc2cccc(OCCO)c2)Cc2ccccc2O1 (stereo not drawn)	·	-2%[9.04 µM]	·	?	·	·
CC(C)CC(=O)N1CCN(Cc2ccc(C(F)(F)F)cc2)CC1	-6	?	-4%	?	4%	?
COc1ccc(COC(=O)N/N=C2/C[C@@H](O)[C@@H](O)[C@@H]3[C@@H]4C(=O)N(Cc5ccccc5)C(=O)[C@H]4CC[C@@H]23)cc1	·	·	·	·	12%[21 µM]	·
